What all share (assay): PBM binding z-score (relative to random genomic background probes); higher = stronger binding; sequences stand for … in GC…GCGATTGACAGCGTAGAATGAAGG
Test [1] has as its system FXR:RXRa (NR concentration 270 nM, RXRa partner concentration 90 nM). The gist of the method:
(§1)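 Ligand-free nuclear receptor dimers were applied to custom Agilent 4×180K protein-binding microarrays whose double-stranded probes carried direct-repeat seeds, single-nucleotide variants, half-site ablations and random human genomic background sequences in 34-nt variable regions. Incubation lasted 1 h. Binding z-scores were computed against the random background probes from regression-normalized fluorescence.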

The subject of test [2] is LXRa:RXRa (NR concentration 270 nM, RXRa partner concentration 90 nM). In a few lines:
as §1

In test [3] the test system is LXRa homodimer (NR concentration 270 nM). The gist of the method:
as §1

The subject of test [4] is LXRb:RXRa (NR concentration 270 nM, RXRa partner concentration 90 nM). In a few lines: as §1
Test [5] concerns LXRb homodimer (NR concentration 270 nM). The gist of the method:
as §1

The test system of test [6] is PPARa:RXRa (NR concentration 270 nM, RXRa partner concentration 90 nM). The gist of the method: as §1
Test [7] has as its system PPARg:RXRa (NR concentration 180 nM, RXRa partner concentration 90 nM). In a few lines: as §1
Test [8] relates to PPARg:RXRa 270nM:90nM, anti-RXR (NR concentration 270 nM, RXRa partner concentration 90 nM). The gist of the method: as §1
For test [9], the system named is PPARg:RXRa 30nM:10nM, anti-RXR (NR concentration 30 nM, RXRa partner concentration 10 nM). The gist of the method:
as §1

For test [10], the system named is PPARg:RXRa 90nM:30nM, anti-RXR (NR concentration 90 nM, RXRa partner concentration 30 nM). The gist of the method: as §1
In test [11] the test system is PPARg:RXRa DBDmut IVT, anti-RXR (DBD mutation: RXRa K156A/R161A, NR concentration 270 nM, RXRa partner concentration 90 nM). The gist of the method: as §1
Test [12] has as its system PPARg:RXRa IVT, anti-PPARg (NR concentration 270 nM, RXRa partner concentration 90 nM). In a few lines: as §1
Test [13] has as its system PPARg DBDmut:RXRa IVT, anti-PPARg (DBD mutation: PPARg1 K132A/R137A, NR concentration 270 nM, RXRa partner concentration 90 nM). The gist of the method: as §1
The test system of test [14] is PPARg DBDmut IVT, anti-PPARg (DBD mutation: PPARg1 K132A/R137A, NR concentration 270 nM). The gist of the method:
as §1

The test system of test [15] is PPARg homodimer (NR concentration 180 nM). In a few lines: as §1
For test [16], the system named is PXR:RXRa (NR concentration 270 nM, RXRa partner concentration 90 nM). In a few lines: as §1
The subject of test [17] is PXR homodimer (NR concentration 270 nM). The gist of the method:
as §1

The subject of test [18] is RARa:RXR (NR concentration 270 nM, RXRa partner concentration 90 nM). In a few lines: as §1
In test [19] the test system is RARa homodimer (NR concentration 270 nM). The gist of the method: as §1
Test [20] deals with RARb:RXRa (NR concentration 270 nM, RXRa partner concentration 90 nM). In a few lines:
as §1

Take CAAACTAGGTCACGTAAGGTCAAAGTCGAATGAC: the PBM binding z-score in test [1] turned out to be 6.98; in [2], 8.26; in test [3] it was 7.28; in [4], 7.56; in [5], 2.27; in test [6], 6.49. In addition, the PBM binding z-score in test [7] turned out to be 10.1; in [8], 8.07; in [9] it was 6.4; in test [10] it was 8.05; in [11], 8.55; in test [12], 9.19. In addition, the PBM binding z-score in test [13] amounted to 2.78; in test [14], 1.76; in [15], 2.46; in [16] it was 6.83; in test [17] it was 2.57; in [18], 6.43. Besides, the PBM binding z-score in test [19] was found to be 1.84; in test [20], 5.38.
As to TAGCCTGGGTCATTGGGCCAGTATAGTACGCATC, the PBM binding z-score in test [1] was 3.3; in test [2], 1.88; in test [3], -0.677; in test [4], 1.36; in [5], -0.556; in [6], 4.11. Further, the PBM binding z-score was 3.81 in test [7]; 3.62 in [8]; 0.89 in test [9]; 2.1 in test [10]; 1.27 in [11]; 3.57 in test [12]. The PBM binding z-score in test [13] was 0.337; in test [14], -0.475; in [15] it was 0.764; in test [16] it was 1.44; in test [17] it was -1.02; in test [18] it was 2.07. Also, the PBM binding z-score in test [19] was -0.67; in test [20], 3.34.
In the case of ACTAGTTGGTCAGCTGATGTCACACACAATTCGG, the PBM binding z-score in [1] is 0.0768; in [2] it was -0.317; in test [3] it was -0.115; in test [4], 0.235; in [5], -0.112; in test [6], 0.0483. Also, the PBM binding z-score in test [7] came out at 0.943; in test [8] it was 0.0634; in test [9], 0.0518; in [10] it was 0.0179; in [11], 1.1; in test [12], 0.986. In addition, the PBM binding z-score is 0.46 in test [13]; 0.51 in test [14]; 0.558 in test [15]; 0.361 in [16]; -0.542 in test [17]; 0.497 in test [18]. Also, the PBM binding z-score in test [19] came to 0.341; in test [20], 0.995.
As for GCATATAGGTAACACAAGGTGAAAGTCCGATTGT, the PBM binding z-score in test [1] is 0.896; in test [2], 3.64; in test [3] it was -0.04; in test [4], 1.36; in [5], -0.351; in [6], 2.19. In addition, the PBM binding z-score in test [7] worked out at 2.09; in [8], 2; in test [9], 0.512; in test [10], 1.26; in [11] it was 5.29; in test [12], 4.7. In addition, the PBM binding z-score was 0.827 in [13]; 0.927 in [14]; 0.275 in test [15]; 0.74 in test [16]; -0.11 in [17]; 1.25 in test [18]. The PBM binding z-score is 0.102 in test [19] and 0.856 in test [20].
Regarding TAGCCTAGGTCATGCGGGCCAGAATAGTGTCGGC, the PBM binding z-score in [1] is 4.39; in test [2], 3.19; in test [3] it was 0.255; in [4], 1.79; in test [5], -0.467; in test [6] it was 3.93. For the same sequence, the PBM binding z-score in [7] amounted to 2.58; in test [8], 2.53; in test [9], 0.103; in [10] it was 1.54; in test [11], 1.69; in test [12], 2.9. In addition, the PBM binding z-score in test [13] is -0.0114; in test [14] it was -0.646; in [15], 0.886; in [16] it was 1.66; in [17], -0.503; in test [18], 2.58. Besides, the PBM binding z-score in [19] was -0.8; in test [20], 3.83.
As for CGTCCAAAGTCAGCAGGTCAGTGAAAGCGACGTG, the PBM binding z-score is 0.237 in test [1]; 0.521 in test [2]; 0.0163 in [3]; 0.578 in test [4]; -0.765 in test [5]; 1.24 in test [6]. The PBM binding z-score in test [7] was -0.0107; in test [8], 0.0351; in test [9], -0.634; in [10], -0.432; in [11], 0.261; in test [12] it was 0.191. For the same sequence, the PBM binding z-score in [13] was -0.441; in [14] it was -1.08; in test [15] it was 0.985; in test [16], 0.594; in test [17], -0.2; in test [18], 0.951. In addition, the PBM binding z-score is -0.229 in test [19] and 2.05 in [20].
As to CAAACTAGGTCAACGTCAAAGTCGGTTTGTGCCA, the PBM binding z-score in test [1] turned out to be 3.78; in test [2], 2.64; in test [3], 0.425; in test [4], 1.92; in test [5] it was 0.247; in test [6], 5.24. Also, the PBM binding z-score is 8.49 in test [7]; 6.68 in [8]; 4.95 in test [9]; 6.72 in test [10]; 8.75 in test [11]; 8.75 in test [12]. For the same sequence, the PBM binding z-score in test [13] was 5.16; in [14], 4.41; in test [15], 2.59; in [16], 1.58; in test [17], 0.241; in test [18] it was 2.38. The PBM binding z-score came out at 0.739 in test [19] and 4.11 in [20].
